# The source made the active and inactive calls.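 How the source made its calls, unless noted: active means inhibition at or above 50% at 10 µM; inactive means inhibition below 50%.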
# Legend:
# [1] = inhibitors of TNFa-induced NFkB p65 translocation, primary screen, imaging, HUVEC, MLSMR starter and 10KST1 sets (AID 438;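 active means inhibition above 20% together with a positive visual image hit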;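 further: compound added about 3h40 before a 20 min TNFalpha stimulation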;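 on inhibition: signal is the nuclear over cytoplasmic p65 intensity ratio per well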); details: HUVEC TNFa-induced p65 nuclear translocation; cell count: measured here: nuclei count (cytotoxicity indicator), at 2.08 µM; inhibition: at 2 µM, stronger effect = higher value, 0% TNFa-plus-vehicle, 100% no-TNFa wells
# [2] = reduction of polyQ htt aggregates in cells – imaging, exon1htt(103Q)mCFP cells, high-content imaging, primary screen (AID 483;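 active means visual image review flags a hit and inhibition of aggregation exceeds 20%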;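 further: compound exposure lasted 3 days before fixation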;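 on nuclei count: percent of the per-plate median nuclei count of sample wells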); details: exon1htt(103Q)mCFP cell line, aggregate imaging, at 2 µM; inhibition of aggregation: stronger effect = higher value; nuclei count: measured here: cell count, toxicity
# [3] = endothelial E-selectin expression blockers – imaging, HUVEC, immunofluorescence, MLSMR starter and 10KST1 sets, primary screen (AID 487;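 active means visually confirmed hit in the image check and inhibition above 20%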;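 on inhibition: signal is fraction of cell area covered by stained E-selectin grains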;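 on nuclei count: 100% = median nuclei count of all wells on the same plate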); details: HUVEC TNFalpha-induced E-selectin immunofluorescence imaging, at 2 µM; inhibition: stronger effect = higher value; nuclei count: measured here: cell number, toxicity
# [4] = target: Voltage-gated potassium channel subunit beta-2 (Rattus norvegicus) (UniProt P62483); assay: inhibitors of rat Kvbeta2 reductase activity – biochemical, NADPH fluorescence, primary screen (AID 622;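 active means fluorescence slope higher than the sample average by over 3 SD, cut at about -0.22 in these data, passing the limit was not always enough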;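 further: slope of raw intensity against log time taken from 70 to 1610 s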); details: recombinant KvBeta, 4-cyanobenzaldehyde reduction, at 10 µM, stronger effect = higher value
# [5] = target: Voltage-gated potassium channel subunit beta-2 (Rattus norvegicus) (UniProt P62483); assay: enhancers of rat Kvbeta2 NADPH turnover – biochemical, NADPH fluorescence, primary screen (AID 623;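 active means NADPH fluorescence slope more negative than the mean of all samples by about 3 SD, 99.7% confidence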;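 further: fluorescence intensity change per second fitted from 20 to 320 s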); details: Recombinant KvBeta, NADPH fluorescence decrease slope, 10 min; at 10 µM; stronger effect = lower value
# [6] = target: Alpha-2C adrenergic receptor (Homo sapiens) (UniProt P18825); assay: compounds altering alpha2C-coupled GIRK flux – cell-based, HEK293 alpha2C/GIRK1/2, thallium flux, primary screen (AID 624;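 active means fluorescence slope after compound addition differing from the mean of all screened samples at 99.7% confidence, in either direction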;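 further: slope of fluorescence ratio to pre-addition baseline per second over 15 to 24 s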); details: thallium flux BTC fluorescence, at 10 µM, actives lie on both sides
# [7] = blockers of RIG-like receptor reporter activation – cell-based, Sendai virus stimulus, luciferase, 10K MLSCN set, TLR/RLR signaling modifier project, primary screen (AID 602276); details: HEK293 RL24 IRF3 luciferase reporter, at 10 µM, stronger effect = higher value;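 further: firefly luciferase from ISG56 promoter only with Renilla not read in this screen; 0% = Sendai virus plus DMSO and 100% = medium plus DMSO without virus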
# [8] = TLR3 IRF3 reporter activation blockers – cell-based, poly I:C stimulus, luciferase, 10K MLSCN set, primary screen (AID 602277;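 active means inhibition of the reporter signal at or above 50%; inactive means inhibition below 50%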); details: HEK293-TLR3 RL24 IRF3 luciferase reporter, at 10 µM, stronger effect = higher value
# Sequence of Alpha-2C adrenergic receptor (Homo sapiens) (P18825 whole entry, looked up): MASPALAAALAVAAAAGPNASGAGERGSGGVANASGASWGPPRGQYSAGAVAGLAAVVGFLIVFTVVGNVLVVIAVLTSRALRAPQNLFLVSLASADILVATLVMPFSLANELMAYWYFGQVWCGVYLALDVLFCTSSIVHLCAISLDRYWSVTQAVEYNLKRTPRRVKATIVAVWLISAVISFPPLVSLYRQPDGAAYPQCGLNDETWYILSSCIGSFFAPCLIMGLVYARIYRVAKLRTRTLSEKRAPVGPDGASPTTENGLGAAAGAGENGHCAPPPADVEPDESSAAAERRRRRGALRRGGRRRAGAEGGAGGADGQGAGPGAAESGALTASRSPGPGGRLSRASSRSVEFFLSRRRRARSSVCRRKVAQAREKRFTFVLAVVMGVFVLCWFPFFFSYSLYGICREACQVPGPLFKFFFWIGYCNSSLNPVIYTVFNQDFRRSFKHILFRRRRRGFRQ
# Sequence of Voltage-gated potassium channel subunit beta-2 (Rattus norvegicus) (P62483 whole entry, looked up): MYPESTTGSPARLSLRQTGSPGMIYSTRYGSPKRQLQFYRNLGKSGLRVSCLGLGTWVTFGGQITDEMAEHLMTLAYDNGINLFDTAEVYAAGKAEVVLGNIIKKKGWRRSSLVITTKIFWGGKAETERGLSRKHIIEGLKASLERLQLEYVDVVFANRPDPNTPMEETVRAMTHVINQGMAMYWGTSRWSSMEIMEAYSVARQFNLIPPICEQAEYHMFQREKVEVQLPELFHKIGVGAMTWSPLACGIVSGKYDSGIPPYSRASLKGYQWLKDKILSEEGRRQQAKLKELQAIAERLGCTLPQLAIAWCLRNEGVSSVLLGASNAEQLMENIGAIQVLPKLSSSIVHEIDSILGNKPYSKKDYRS
SMILES,cell count [1],inhibition [1],inhibition of aggregation [2],nuclei count [2],inhibition [3],nuclei count [3],fluorescence slope [4],NADPH fluorescence slope [5],slope [6],inhibition [7],inhibition [8]
COc1ccc(C(=O)NCCc2nnc(SCc3nc4ccccc4c(=O)[nH]3)n2C)cc1,357,-6.6% (inactive),-8.1% (inactive),101%,-85.5% (inactive),112%,-0.501 (inactive),-3.6e-05 (inactive),0.00496 (inactive),18.2% (inactive),18.8% (inactive)
CSCCC(NC(=O)c1ccco1)C(=O)O (centres undefined),411,4.4% (inactive),-0.5% (inactive),105%,-358% (inactive),143%,-0.534 (inactive),-4e-05 (inactive),0.00451 (inactive),-9.48% (inactive),-11.3% (inactive)
COc1cccc(OCc2nc3ccccc3[nH]2)c1,596,-4.8% (inactive),3.2% (inactive),102%,-75.3% (inactive),114%,-0.57 (inactive),-9.8e-06 (inactive),0.0079 (inactive),-67.8% (inactive),-190% (inactive)
Cc1ccc(-c2nc3cc(NC(=O)C(C)C)ccc3o2)cc1C,709,-5% (inactive),-7.4% (inactive),99.3%,-160% (inactive),122%,-0.453 (inactive),2.2e-05 (inactive),0.00605 (inactive),19.2% (inactive),12.7% (inactive)
CC(C)CCNC(=O)Cn1c(NCCC(C)C)nc2c1c(=O)n(C)c(=O)n2C,544,-8.3% (inactive),28.1% (inactive),80.1%,-11.6% (inactive),102%,-0.623 (inactive),8.9e-06 (inactive),0.0069 (inactive),3.06% (inactive),33.2% (inactive)
O=C(Nc1cccc2ccccc12)c1cnccn1,419,11.7% (inactive),5.1% (inactive),96.9%,-180% (inactive),117%,-0.52 (inactive),-3.3e-05 (inactive),0.00645 (inactive),-180% (inactive),99.3% (active)
CCOC(=O)c1ccc(N2C(=O)CC(N(C)CCc3ccc(OC)c(OC)c3)C2=O)cc1 (centres undefined),451,-7.1% (inactive),2.9% (inactive),94.2%,-20.7% (inactive),117%,-0.431 (inactive),3.6e-05 (inactive),0.00246 (inactive),-7.6% (inactive),25.6% (inactive)
CC(=O)c1ccccc1Oc1nc(CN2CCOCC2)nc2scc(-c3cccs3)c12,330,-5.7% (inactive),13.6% (inactive),99.2%,-50.4% (inactive),109%,-0.478 (inactive),-1.8e-05 (inactive),0.00384 (inactive),7.86% (inactive),37.7% (inactive)
Cn1c(=O)n(CC(=O)OCc2ccccc2)c(=O)c2c1nc1n2CCCN1C1CCCCC1,376,3.2% (inactive),0.2% (inactive),82.9%,25.3% (inactive),92%,-0.479 (inactive),-1.8e-05 (inactive),0.00618 (inactive),-2.49% (inactive),17.2% (inactive)
C=CCOC(=O)C1=C(C)OC(N)=C(C#N)C1c1ccc2c(c1)OCO2 (centres undefined),229,13.4% (inactive),-3% (inactive),90.4%,9.6% (inactive),136%,-0.602 (inactive),-3.1e-05 (inactive),0.00567 (inactive),-2.6% (inactive),7.38% (inactive)
Cc1cc(C)n(-c2nc3nonc3nc2-n2nc(C)cc2C)n1,797,-15.2% (inactive),-2.2% (inactive),110%,-20.5% (inactive),106%,-0.416 (inactive),-2e-05 (inactive),0.00318 (inactive),11.8% (inactive),27.1% (inactive)
CCOC(=O)c1sc(NC(=O)C2CC=CCC2C(=O)O)nc1C (centres undefined),406,2.5% (inactive),-2.8% (inactive),97.8%,19.8% (inactive),105%,-0.527 (inactive),5.4e-05 (inactive),0.00721 (inactive),21.8% (inactive),32.8% (inactive)
CC1(C)Oc2ccc3ccc(=O)oc3c2C(N2CCCCC2)C1O (centres undefined),329,-4.5% (inactive),15% (inactive),94.7%,-30.2% (inactive),104%,-0.34 (inactive),1.2e-05 (inactive),0.00144 (inactive),18.2% (inactive),33.6% (inactive)
O=C(c1cnc2n(c1=O)CCS2)N1CCc2ccccc21,529,9.1% (inactive),-15.5% (inactive),114%,-39.6% (inactive),114%,-0.51 (inactive),4.8e-06 (inactive),0.00669 (inactive),14.9% (inactive),27% (inactive)
